For part of these data: Entries with a potency or affinity are not part of this list.
Experiments:
Staphylococcus aureus = experiment: Antibacterial activity against Staphylococcus aureus MRSA ATCC 43300 (CO-ADD:GP_020); MIC in CAMBH media using NBS plates, by Resazurin F(560/590); assay type: functional; conditions: Concentration 20 uM, ASSAY_TEST Inhibition of Bacterial Growth, detection method Resazurin, Fluorescence (ex560/em590), MEDIA CAMHB, plate type 384well, CORNING #3640, time 18 hr
Acinetobacter baumannii = experiment: Antibacterial activity against Acinetobacter baumannii ATCC 19606 (CO-ADD:GN_034); MIC in CAMBH media using NBS plates, by Resazurin F(560/590); assay type: functional; conditions: Concentration 20 uM, ASSAY_TEST Inhibition of Bacterial Growth, detection method Resazurin, Fluorescence (ex560/em590), MEDIA CAMHB, plate type 384well, CORNING #3640, time 18 hr
Escherichia coli = experiment: Antibacterial activity against Escherichia coli ATCC 25922 (CO-ADD:GN_001); MIC in CAMBH media using NBS plates, by Resazurin F(560/590); assay type: functional; conditions: Concentration 20 uM, ASSAY_TEST Inhibition of Bacterial Growth, detection method Resazurin, Fluorescence (ex560/em590), MEDIA CAMHB, plate type 384well, CORNING #3640, time 18 hr
Klebsiella pneumoniae = conditions: Concentration 20 uM; ASSAY_TEST Inhibition of Bacterial Growth; detection method Absorption (OD600); MEDIA CAMHB; plate type 384well; NBS; CORNING #3640; time 18 hr
Candida albicans = conditions: 20 µM
Cryptococcus neoformans = conditions: Concentration 20 uM; ASSAY_TEST Inhibition of Fungal Growth; detection method Resazurin; Absorption (OD600-OD570); plate type 384well; NBS; CORNING #3640

COc1ccccc1NC(=O)c1cc2ccccc2cc1O
Inhibition (Staphylococcus aureus): 12.35%
Inhibition (Acinetobacter baumannii): 5.68%
Inhibition (Escherichia coli): 6.98%
Inhibition (Klebsiella pneumoniae): 12.44%
Inhibition (Candida albicans): -0.94%
Inhibition (Cryptococcus neoformans): -6.93%

Cc1cccc(N=C(S)Nc2cccc(C)n2)n1
Inhibition (Staphylococcus aureus): 2.02%
Inhibition (Acinetobacter baumannii): 12.82%
Inhibition (Escherichia coli): 3.58%
Inhibition (Klebsiella pneumoniae): 8.62%
Inhibition (Candida albicans): 3.4%
Inhibition (Cryptococcus neoformans): -9.05%

c1ccc(-c2cn3ccccc3n2)cc1
Inhibition (Staphylococcus aureus): 26.82%
Inhibition (Acinetobacter baumannii): -4.96%
Inhibition (Escherichia coli): 13.79%
Inhibition (Klebsiella pneumoniae): 17.46%
Inhibition (Candida albicans): -0.09%
Inhibition (Cryptococcus neoformans): -2.58%

COc1ccc(NC(=O)CC(C)=O)c(OC)c1
Inhibition (Staphylococcus aureus): 5.13%
Inhibition (Acinetobacter baumannii): -8.6%
Inhibition (Escherichia coli): 1.4%
Inhibition (Klebsiella pneumoniae): 22.3%
Inhibition (Candida albicans): 0.23%
Inhibition (Cryptococcus neoformans): -3.01%

O=C1c2ccccc2C(=O)C1c1ccccn1
Inhibition (Staphylococcus aureus): -5.11%
Inhibition (Acinetobacter baumannii): -11.28%
Inhibition (Escherichia coli): 2.88%
Inhibition (Klebsiella pneumoniae): 6.77%
Inhibition (Candida albicans): 5.19%
Inhibition (Cryptococcus neoformans): -6.9%

O=C(O)c1ccc(O)c(O)c1 [PROTOCATECHUIC ACID]
Inhibition (Staphylococcus aureus): 11.87%
Inhibition (Acinetobacter baumannii): -8.73%
Inhibition (Escherichia coli): 11.18%
Inhibition (Klebsiella pneumoniae): 17.43%
Inhibition (Candida albicans): -0.18%
Inhibition (Cryptococcus neoformans): -4.26%

Nc1ccccc1Sc1cc(Cl)nnc1Cl
Inhibition (Staphylococcus aureus): 10.59%
Inhibition (Acinetobacter baumannii): -10.6%
Inhibition (Escherichia coli): 6.4%
Inhibition (Klebsiella pneumoniae): 13.76%
Inhibition (Candida albicans): 6.84%
Inhibition (Cryptococcus neoformans): -6.72%

CC1(C)CC2(C)OC2C2(C1)N=N/C(=N/c1ccccc1)O2 (stereo not given)
Inhibition (Staphylococcus aureus): 27.69%
Inhibition (Acinetobacter baumannii): -0.3%
Inhibition (Escherichia coli): 4.99%
Inhibition (Klebsiella pneumoniae): 7.34%
Inhibition (Candida albicans): -0.47%
Inhibition (Cryptococcus neoformans): -10.74%

CCOC(=O)c1c(C)oc(C)c(C(=O)OCC)c1=O
Inhibition (Staphylococcus aureus): 10.05%
Inhibition (Acinetobacter baumannii): 8.54%
Inhibition (Escherichia coli): -0.85%
Inhibition (Klebsiella pneumoniae): 10.69%
Inhibition (Candida albicans): 0.83%
Inhibition (Cryptococcus neoformans): -7.36%

OC(COc1cccc2ccccc12)CN1CCN(c2ccccc2Cl)CC1 (stereo not given)
Inhibition (Staphylococcus aureus): -4.97%
Inhibition (Acinetobacter baumannii): 8.91%
Inhibition (Escherichia coli): -13.55%
Inhibition (Klebsiella pneumoniae): 3.22%
Inhibition (Candida albicans): 3.81%
Inhibition (Cryptococcus neoformans): -4.59%

COc1ccc(C(=O)Oc2cccnc2O)cc1
Inhibition (Staphylococcus aureus): -4.34%
Inhibition (Acinetobacter baumannii): 16.28%
Inhibition (Escherichia coli): -5.51%
Inhibition (Klebsiella pneumoniae): 12.02%
Inhibition (Candida albicans): 4.27%
Inhibition (Cryptococcus neoformans): -4.22%

CN(C)c1ccc(/C=C/C(=O)c2cc(Cl)ccc2O)cc1
Inhibition (Staphylococcus aureus): 14.9%
Inhibition (Acinetobacter baumannii): -19.64%
Inhibition (Escherichia coli): 10.48%
Inhibition (Klebsiella pneumoniae): 1%
Inhibition (Candida albicans): 8.13%
Inhibition (Cryptococcus neoformans): -6.08%

O=C(CCl)NC1(C(=O)O)CCCC1
Inhibition (Staphylococcus aureus): -0.81%
Inhibition (Acinetobacter baumannii): 16.39%
Inhibition (Escherichia coli): -6.53%
Inhibition (Klebsiella pneumoniae): 9.23%
Inhibition (Candida albicans): 6.58%
Inhibition (Cryptococcus neoformans): -2.6%

CC(=O)Nc1nc(C)c(CCC2OCCO2)c(O)n1
Inhibition (Staphylococcus aureus): 4.85%
Inhibition (Acinetobacter baumannii): 12.66%
Inhibition (Escherichia coli): -15.79%
Inhibition (Klebsiella pneumoniae): 16.29%
Inhibition (Candida albicans): 5.32%
Inhibition (Cryptococcus neoformans): 22%

CC1(C)CC[C@]2(C(=O)n3ccnc3)CC[C@]3(C)[C@H](C(=O)C=C4[C@@]5(C)C=C(C#N)C(=O)C(C)(C)[C@@H]5CC[C@]43C)[C@@H]2C1
Inhibition (Staphylococcus aureus): -14.27%
Inhibition (Acinetobacter baumannii): -18.52%
Inhibition (Escherichia coli): 7.42%
Inhibition (Klebsiella pneumoniae): 10.75%
Inhibition (Candida albicans): 4.81%
Inhibition (Cryptococcus neoformans): -0.45%

CCCn1cnc2c(Sc3c([N+](=O)[O-])ncn3C)nc(N)nc21
Inhibition (Staphylococcus aureus): -2.1%
Inhibition (Acinetobacter baumannii): -3.75%
Inhibition (Escherichia coli): 6.82%
Inhibition (Klebsiella pneumoniae): 9.05%
Inhibition (Candida albicans): 1.1%
Inhibition (Cryptococcus neoformans): -2.37%

CCOc1cc2c(Cl)ncnc2c(OCC)c1OCC
Inhibition (Staphylococcus aureus): 4.34%
Inhibition (Acinetobacter baumannii): -8.17%
Inhibition (Escherichia coli): 3.68%
Inhibition (Klebsiella pneumoniae): 0.85%
Inhibition (Candida albicans): 2.82%
Inhibition (Cryptococcus neoformans): -6.05%

Nc1nnc(-c2cccnc2)s1
Inhibition (Staphylococcus aureus): -3.99%
Inhibition (Acinetobacter baumannii): -10.83%
Inhibition (Escherichia coli): 3.28%
Inhibition (Klebsiella pneumoniae): -1.35%
Inhibition (Candida albicans): 0.77%
Inhibition (Cryptococcus neoformans): -10.94%

Cc1cc2cc3n(c2nn1)N=C(Cl)CC3
Inhibition (Staphylococcus aureus): 10.12%
Inhibition (Acinetobacter baumannii): 6.88%
Inhibition (Escherichia coli): -0.69%
Inhibition (Klebsiella pneumoniae): 18.79%
Inhibition (Candida albicans): 2.37%
Inhibition (Cryptococcus neoformans): -3.5%

CCOC(=O)N1CCc2cc(OC)c(OC)c3c2c1cc1cc(OC)c(OC)cc13
Inhibition (Staphylococcus aureus): -2.61%
Inhibition (Acinetobacter baumannii): -15.62%
Inhibition (Escherichia coli): 19.24%
Inhibition (Klebsiella pneumoniae): 9.85%
Inhibition (Candida albicans): 5.76%
Inhibition (Cryptococcus neoformans): -3.38%

Source: ChEMBL document CHEMBL4296182, “CO-ADD screening of NIH NCI Diversity Set V”
